# Most compounds without a hit are left out; they make up all but 0.76% or so of the library.
# Mtb UGM inh: blocks M. tuberculosis UGM enzyme; P9WIQ1; purified UGM, fluorescence polarization probe displacement; inhibition, % at 10 µM; 320,000 tested, 0.06% active; AID 504406; in the data active means inhibition above about 10%, passing the limit was not always enough; inconclusive means no clear call, values can overlap the other calls
# Rv3671c protease: Rv3671c (M. tuberculosis) protease inhibition. P9WHR9. inhibition, % at 5.96 µM. 320,000 tested, 0.048% active. AID 2606; in the data active means inhibition above about 38%;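 further: extracellular domain of Rv3671c used as enzyme; 0% = enzyme with DMSO and 100% = no enzyme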
# Target sequence (P9WHR9 whole entry, looked up, the tested form may be a part): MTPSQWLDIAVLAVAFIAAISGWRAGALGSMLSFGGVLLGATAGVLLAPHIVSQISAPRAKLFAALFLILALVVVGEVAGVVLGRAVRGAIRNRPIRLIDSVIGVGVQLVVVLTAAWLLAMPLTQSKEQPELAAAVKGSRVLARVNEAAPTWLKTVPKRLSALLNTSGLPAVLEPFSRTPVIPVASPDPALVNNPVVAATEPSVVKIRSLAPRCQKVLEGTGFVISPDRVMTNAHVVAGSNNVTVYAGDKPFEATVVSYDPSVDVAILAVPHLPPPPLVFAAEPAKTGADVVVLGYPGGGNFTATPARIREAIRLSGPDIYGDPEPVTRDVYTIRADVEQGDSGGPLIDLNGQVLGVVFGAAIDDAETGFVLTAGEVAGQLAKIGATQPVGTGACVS
# PrP UTR inh: suppresses PrP 5' UTR mRNA reporter expression; cell-based PrP 5' UTR mRNA reporter, plate reader; inhibition, % (test concentration not listed); 340,000 tested, 0.35% active; AID 488862; in the data active means inhibition above about 52%; further: 0 = median of the neutral control wells
# FadD28 FP inh: blocks FadD28 binding to the bisubstrate probe; fluorescence polarization; 360,000 tested, 0.22% active; inhibition, % at 12.5 µM; in the data active means inhibition above about 8.5%, passing the limit was not always enough; inconclusive means no clear call, values can overlap the other calls
# BH1578 lux ind: induces V. cholerae light production without autoinducers; AID 588436; V. cholerae BH1578 lux reporter, luminescence, 6 h; 350,000 tested, 0.16% active; activation, % at 18.7 µM; in the data active means activation mostly above about 9.7%, no sharp cut-off; inconclusive means no clear call, values can overlap the other calls; inactive means mostly below about 3.7%
# Mtb betalactam: beta-lactam sensitization of Mtb H37Rv; AID 434955; inhibition, % at 25 µM; M. tuberculosis H37Rv growth with meropenem, percent inhibition; 330,000 tested, 0.27% active; call rule not given here;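 further: growth measured after seven days incubation then overnight dye step; 0% = bacteria only wells and 100% = bacteria with antibiotic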
# The depositor's hits bear a star; i = inactive; ? = inconclusive; . = no result given.
SMILES,Mtb UGM inh,Rv3671c protease,PrP UTR inh,FadD28 FP inh,BH1578 lux ind,Mtb betalactam
CCOC(=O)CC1C(=O)NCCN1C(=O)c1ccc(F)cc1F (stereo not drawn),2,2,-20,-2,i,-4
COc1ccccc1NS(=O)(=O)c1ccc(N/N=C/c2ccccc2OCC(=O)O)c([N+](=O)[O-])c1,2,17,-18,19*,1,-1
CCCC1Nc2ccc(C(=O)O)cc2C2C=CCC12 (stereo not drawn),-2,8,-14,30*,0,-2
CC/C(O)=C(\C#N)c1nnc2n1CCCCC2,0,5,-21,-1,0,0
CCOc1ccc(C(=O)NC(=S)Nc2cccnc2)cc1,12*,-5,-6,-4,0,4
O=C(c1cccc(S(=O)(=O)N2CCc3ccccc32)c1)N1CCc2ccccc2C1,0,-1,-8,.,-3,-5
CCOc1ccc2c(ccc(/C=C/c3cc(C)c4cccnc4c3O)[n+]2C)c1,.,.,19,16*,-1,.
Cc1ccccc1NC(=O)c1cc2ccccc2o1,0,-1,-42,0,i,2
N#Cc1c(C#N)c(-c2ccccc2)n(-c2ccc(C(=O)O)cc2)c1N,-2,-4,-10,12*,4,-12
O=C(CN1CCN(c2ccccn2)CC1)Nc1nc2ccccc2s1,2,3,-31,-4,-2,11
O=C(Oc1nsnc1N1CCOCC1)N1CCCC1,1,-12,-28,-3,0,-3
N#C/C(=N\Nc1ccc(S(=O)(=O)N2CCc3ccccc32)cc1)C(N)=S,0,17,-9,46*,0,0
COCCNC(=O)Cn1cc(C=C2C(=O)NC(=O)NC2=O)c2ccccc21,42*,2,.,0,i,-1
NS(=O)(=O)c1ccc(Nc2nc(-c3ccc(O)cc3)cs2)cc1,3,12,-19,10*,0,-1
CC(C)=CCC[C@](C)(O)C1CC[C@]2(C)C1C(O)CC1[C@@]3(C)CCC(O)C(C)(C)C3C(O[C@@H]3OC(CO)C(O)C(O)C3O[C@@H]3OC(C)C(O)C(O)C3O)C[C@]12C (stereo partly drawn),4,7,-6,-1,-1,-5
COc1ccc(CNc2ncnc3c2[nH]c2cc(OC)c(OC)cc23)cc1,1,16,-27,10*,0,96
O=c1ccc2[n+]([O-])c3ccc(O)cc3oc-2c1,.,.,-31,98*,i,.
O=C(COC(=O)c1ccc[nH]c1=O)Nc1ccc(S(=O)(=O)N2CCCC2)cc1,0,3,-25,-4,i,1
O=C(Nc1nnc(-c2cc(Cl)ccc2Cl)o1)c1ccco1,3,-5,-12,-4,1,83
O=C(CSc1ccc(-c2nc3ccccc3[nH]2)cn1)Nc1ccc(S(=O)(=O)NC2CC2)cc1,1,-258,-1,33*,0,2
CC(=O)Nc1ccc(NC(=O)c2ccc(S(=O)(=O)N(C)c3ccccc3)cc2)cc1,1,-8,-11,-1,-2,-5
Oc1ccc(Br)cc1/C=N/n1c(C2CCCCC2)n[nH]c1=S,-1,-3,-7,16*,1,?
O=C(CCCN1C(=O)/C(=C\c2ccccc2)SC1=S)Nc1ccc(O)cc1C(=O)O,4,-7,-9,2,0,-2
Cc1ccc(NC(=O)C2CCCN(C(=O)c3ccc(Cl)cc3)C2)cc1S(=O)(=O)N1CCOCC1 (stereo not drawn),1,-5,-8,-4,0,8
CC(C(=O)O)N1C(=O)/C(=C/C=C/c2ccco2)SC1=S (stereo not drawn),-1,3,-3,36*,-5,-4
SMILES,Mtb UGM inh,Rv3671c protease,PrP UTR inh,FadD28 FP inh,BH1578 lux ind,Mtb betalactam
CCN(CC)c1ccc(/C=C2/C(=O)c3ccc(C(=O)O)cc3C2=O)cc1,-20,-35,-75,18*,0,5
CSc1nnc(NC(=O)c2ccc3c(c2)OCO3)s1,4,-2,63*,-2,-1,-4
O=C(COc1ccccc1)Nc1ccc(CN2CCCCC2)cc1,-3,-4,-18,16*,0,-8
OC(c1ccccn1)(c1ccccn1)c1ccccn1,-1,-9,-38,-3,i,2
O=C(CSc1nnc(CNC(=O)c2cccs2)o1)NC1CCCCC1,2,-4,-6,0,15*,-9
COc1ccc(CN(C(=O)c2ccccc2Br)C2CCS(=O)(=O)C2)cc1 (stereo not drawn),-1,5,-12,-3,0,-1
O=C(CCCN1C(=O)/C(=C/c2ccco2)SC1=S)Nc1ccccc1C(=O)O,-3,-5,0,45*,i,-1
COc1cccc2c1C(=O)c1c(O)c3c(c(O)c1C2=O)CC(O)(C(C)=NO)CC3OC1CC(N)C(O)C(C)O1 (stereo not drawn),.,.,-6,63*,6,.
CC(=O)c1c(OC(=O)c2ccc(C)cc2)c2ccccc2n1C,0,0,-1,-1,0,99
Nc1c(N(Cc2ccco2)C(=O)c2ccccc2F)c(=O)[nH]c(=O)n1Cc1ccccc1,.,.,-32,-3,-1,.
Cc1nnc(NC(=O)c2ccc3c(c2)OCO3)s1,-1,-6,-49,-2,i,-11
O=C1NC(=S)SC1=Cc1ccc(Cl)cc1,.,.,-18,-1,i,.
CCc1c(O)nc(SCC(=O)Nc2nc3ccccc3s2)n(C2CCCCC2)c1=O,2,3,-23,12*,i,3
CCCn1c(C)cc(C(=O)COc2ccc(C)nc2[N+](=O)[O-])c1C,-1,-2,-10,-3,i,0
COc1ccc(NC(=O)Nc2cc(C)ccn2)cc1,.,.,10,0,0,.
CCCCCC(=O)Nc1cc(S(=O)(=O)O)cc2cc(S(=O)(=O)O)cc(O)c12,.,.,-22,35*,-2,.
O=S(=O)(O)c1cccc2cccc(Nc3ccccc3)c12,-1,-1,-15,81*,i,-9
CCOC(=O)c1c(NCC(C)C)c2ccccc2[nH]c1=O,-1,2,-1,-1,17*,7
COc1cc(/C=C2/C(=O)NN(c3ccc(Cl)cc3)C2=O)ccc1OC(=O)c1ccco1,2,1,-15,9.3*,i,100
O=C(O)C(c1ccccc1)N1C(=O)/C(=C\c2ccc(-c3ccccc3Cl)o2)SC1=S (stereo not drawn),1,-8,-22,11*,i,0
COCCn1c(C)cc(C(=O)COC(=O)c2cccnc2SC)c1C,-1,4,8,-4,i,3
Cc1cc(C(=O)CN2C(=O)c3ccccc3S2(=O)=O)c(C)n1-c1ccccc1,3,-6,57,-2,i,-9
O=C(O)c1ccc2c(c1)C1C=CCC1C(c1ccncc1)N2 (stereo not drawn),0,-2,-10,0,i,-2
CCCCCC1C(=O)N2C=C(c3ccccc3)c3ccccc3N2C1=O (stereo not drawn),.,.,-19,?,i,.

# High-throughput results (PubChem)
